In PubChem BioAssay (Tox21):
Records with an inconclusive call do not appear. A call without a number means that no potency is given here. A number with no mark means an inactive call. Calls of active or inactive are those of the source. Unless noted, calls follow the shape of the dose curve; as a rule, active = well fitted curve in the direction sought with a large enough effect in the repeat runs; inconclusive = weak or mixed curves; inactive = no such curve, though single readings can be large; an effect the other way counts as inactive or inconclusive.

Tests used:
[1] = qHTS assay to identify small molecule agonists of the peroxisome proliferator-activated receptor delta (PPARd) signaling pathway - cell viability counter screen (AID 743211); also: nearly all actives have a fitted effect of over 55% in size; also: potency is read from the fitted curve at half-maximal effect
In short: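 qHTS cell viability: PPARd-bla HEK293H; 17 h cpd, 37C; CellTiter-Glo, luminescence at 30 min RT.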

[2] = qHTS assay to identify small molecule antagonists of the peroxisome proliferator-activated receptor delta (PPARd) signaling pathway - cell viability counter screen (AID 743213); also: nearly all actives have a fitted effect of over 50% in size; also: potency is read from the fitted curve at half-maximal effect
In short: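 In this counter screen, HEK293H cells carrying a UAS-beta-lactamase reporter are co-treated with test compounds and 300 nM L165041 (final) for 17 h at 37 C; cell viability is quantified by CellTiter-Glo luminescence.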

[3] = qHTS assay to identify small molecule agonists of the farnesoid-X-receptor (FXR) signaling pathway - cell viability counter screen (AID 743218); also: nearly all actives have a fitted effect of over 45% in size; also: potency is read from the fitted curve at half-maximal effect
In short: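 FXR-UAS-bla HEK 293T cells, plated 5 h at 37 C, were exposed to compounds for 16 h at 37 C. CellTiter-Glo was then added to the same wells as the bla readout; luminescence read after 30 min at room temperature.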

[4] = molecular target: Bile acid receptor (Homo sapiens) (UniProt Q96RI1); test: qHTS assay to identify small molecule agonists of the farnesoid-X-receptor (FXR) signaling pathway (AID 743220; active = well fitted activation curve with a large enough effect in the signal ratio in the repeat runs, not every such curve was filed as active; the % refers to the signal ratio)
In short: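 Beta-lactamase reporter under UAS control in GeneBLAzer FXR HEK 293T cells (5000/well) measured with LiveBLAzer FRET substrate after 2 h at room temperature. Compound exposure lasted 16 h at 37C.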

[5] = qHTS assay to identify small molecule antagonists of the farnesoid-X-receptor (FXR) signaling pathway - cell viability counter screen (AID 743221; active = well fitted cell-killing curve with a large enough effect in the repeat runs, not every such curve was filed as active; also: nearly all actives have a fitted effect of over 50% in size; also: potency is read from the fitted curve at half-maximal effect)
In short: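 After a 5 h settling period, FXR-bla HEK 293T cells receive compound and chenodeoxycholic acid (50 uM final) and incubate 16 h at 37 C; CellTiter-Glo luminescence, read after 30 min at room temperature, reports cell viability.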

[6] = molecular target: Vitamin D3 receptor (Homo sapiens) (UniProt P11473); test: qHTS assay to identify small molecule agonists of the vitamin D receptor (VDR) signaling pathway (AID 743222; calls by dose curve)
In short: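 VDR-bla cells were plated 4 h at 37C/5% CO2, then exposed to compounds in DMSO for 16 h. After LiveBLAzer B/G FRET substrate addition and 2 h at room temperature, beta-lactamase reporter fluorescence was read.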

[7] = qHTS assay to identify small molecule agonists of the NFkB signaling pathway - cell viability counter screen (AID 1159515; calls by dose curve; also: nearly all actives have a fitted effect of over 55% in size; also: potency is read from the fitted curve at half-maximal effect)
In short: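 NFkB-bla ME-180 cells, 2,000/well, were plated overnight at 37 C, 5% CO2, then exposed to compounds in DMSO for 5 hr. After the bla FRET read, CellTiter-Glo was added to the same wells; luminescence was read after 30 min at room temperature.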

[8] = qHTS assay to identify small molecule agonists of the endoplasmic reticulum stress response signaling pathway (AID 1159516; active = well fitted activation curve with a large enough effect in the signal ratio in the repeat runs, not every such curve was filed as active; the % refers to the signal ratio)
In short: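 CellSensor ESRE-bla HeLa cells, carrying a beta-lactamase reporter driven by the ER stress response element, were plated overnight and exposed to compounds for 5 hr at 37 C. Reporter activity was read as FRET substrate fluorescence after 2 hr at room temperature.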

[9] = qHTS assay to identify small molecule agonists of the endoplasmic reticulum stress response signaling pathway - cell viability counter screen (AID 1159517; calls by dose curve; also: series mostly up to about 61 µM; nearly all actives have a fitted effect of over 50% in size)
In short: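 CellTiter-Glo was added to wells already read for beta-lactamase FRET, and luminescence was recorded 30 min later. Cells: ESRE-bla HeLa, 1,500 per well, compound exposure 5 hr at 37 C.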

[10] = qHTS assay to identify small molecule agonists of the AP-1 signaling pathway - cell viability counter screen (AID 1159525; calls by dose curve; also: nearly all actives have a fitted effect of over 55% in size)
In short: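 ME-180 AP-1-bla, 2500 cells/well, Opti-MEM + 0.5% dialyzed FBS; overnight 37 °C; cpd 15-pt titration, 5 h 37 °C; CellTiter-Glo 30 min RT; luminescence read; normalised to TOAB and DMSO controls.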

[11] = molecular target: Peroxisome proliferator-activated receptor delta (Homo sapiens) (UniProt Q03181); test: qHTS assay to identify small molecule agonists of the peroxisome proliferator-activated receptor delta (PPARd) signaling pathway (AID 743212; calls by dose curve)
In short: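 A PPARd-bla HEK293H line with beta-lactamase under an Upstream Activator Sequence is treated with compounds at 37 C. Substrate loading for 2 h at room temperature precedes the fluorescence measurement.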

[12] = qHTS assay to identify small molecule agonists of the vitamin D receptor (VDR) signaling pathway - cell viability counter screen (AID 743224); also: series mostly up to about 63 µM; nearly all actives have a fitted effect of over 50% in size
In short: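 VDR-bla cells were preincubated 4 h at 37C/5% CO2, then exposed to compounds for 16 h. After the 2 h room-temperature bla FRET read, CellTiter-Glo was added to the same wells and luminescence read after 30 min.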

[13] = qHTS assay to identify small molecule antagonists of the vitamin D receptor (VDR) signaling pathway - cell viability counter screen (AID 743225); also: nearly all actives have a fitted effect of over 50% in size
In short: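 Parallel cytotoxicity test: VDR-UAS-bla HEK 293T, 3 nM (final) 1-alpha,25-dihydroxyvitamin D3 with test compound, 16 h, 37C. Endpoint is CellTiter-Glo luminescence in the same wells.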

[14] = qHTS assay to identify small molecule agonists of the AP-1 signaling pathway (AID 1159526; calls by dose curve)
[15] = molecular target: Nuclear receptor ROR-gamma (Homo sapiens) (UniProt P51449); test: qHTS assay to identify small molecule antagonists of the retinoid-related orphan receptor gamma (ROR-gamma) signaling pathway (AID 1159521; also: nearly all actives have a fitted effect of over 50% in size; also: potency is read from the fitted curve at half-maximal effect)
In short: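 Decreased RORE-driven luciferase luminescence indicates antagonism. Tet-on RORγ CHO cells received compound, then 1 uM final doxycycline 2 h later; signal read after 16 h incubation.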

[16] = molecular target: Peroxisome proliferator-activated receptor delta (Homo sapiens) (UniProt Q03181); test: qHTS assay to identify small molecule antagonists of the peroxisome proliferator-activated receptor delta (PPARd) signaling pathway (AID 743215; active = well fitted inhibition curve with a large enough effect in the signal ratio in the repeat runs, not every such curve was filed as active; the % refers to the signal ratio;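 also: cells stimulated with agonist L165041 at 300 nM final during compound exposure; series mostly up to about 62 µM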)
In short: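 PPARd UAS-bla HEK293H cells were pre-incubated 5 h at 37 C, then given test compounds in DMSO plus agonist L165041 (300 nM final). After 17 h at 37 C, beta-lactamase FRET substrate was added; fluorescence read after 2 h at room temperature.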

[17] = molecular target: Bile acid receptor (Homo sapiens) (UniProt Q96RI1); test: qHTS assay to identify small molecule antagonists of the farnesoid-X-receptor (FXR) signaling pathway (AID 743217; active = well fitted inhibition curve with a large enough effect in the signal ratio in the repeat runs, not every such curve was filed as active; the % refers to the signal ratio; also: potency is read from the fitted curve at half-maximal effect)
In short: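 FXR-UAS-bla HEK 293T cells pre-incubated 5 h at 37 °C, then exposed to compounds with chenodeoxycholic acid (50 uM final) for 16 h at 37 °C. Beta-lactamase reporter read by LiveBLAzer B/G FRET substrate fluorescence after 2 h at room temperature.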

[18] = qHTS assay to identify small molecule antagonists of the retinoid-related orphan receptor gamma (ROR-gamma) signaling pathway - cell viability counter screen (AID 1159520); also: nearly all actives have a fitted effect of over 50% in size
In short: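 Tet-on ROR gamma CHO cells (1,000/well) were plated 4 hr, given compounds in DMSO for 2 hr at 37 C, then induced with 1 uM final doxycycline for 16 hr. Viability was read as ATP by CellTiter-Glo luminescence after 30 min.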

[19] = molecular target: Retinoic acid receptor RXR-alpha (Homo sapiens) (UniProt P19793); test: qHTS assay to identify small molecule agonists of the RXR signaling pathway (AID 1159527; calls by dose curve; also: nearly all actives have a fitted effect of over 35% in size)
In short: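 16 hr incubation of compound-treated RXR-alpha-UAS-bla HEK 293T cells (2% charcoal-stripped FBS, 37 C) preceded a 2 hr room-temperature LiveBLAzer FRET substrate step and blue/green fluorescence measurement.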

[20] = molecular target: Vitamin D3 receptor (Homo sapiens) (UniProt P11473); test: qHTS assay to identify small molecule antagonists of the vitamin D receptor (VDR) signaling pathway (AID 743223; active = well fitted inhibition curve with a large enough effect in the signal ratio in the repeat runs, not every such curve was filed as active; the % refers to the signal ratio)
In short: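 Reporter line VDR-bla; stimulus 1alpha,25-(OH)2 vitamin D3, 3 nM final; compound co-addition, 16 h 37C/5% CO2; LiveBLAzer B/G substrate 2 h RT; fluorescence intensity.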

Peroxisome proliferator-activated receptor delta (Homo sapiens), sequence (Q03181 whole entry, looked up): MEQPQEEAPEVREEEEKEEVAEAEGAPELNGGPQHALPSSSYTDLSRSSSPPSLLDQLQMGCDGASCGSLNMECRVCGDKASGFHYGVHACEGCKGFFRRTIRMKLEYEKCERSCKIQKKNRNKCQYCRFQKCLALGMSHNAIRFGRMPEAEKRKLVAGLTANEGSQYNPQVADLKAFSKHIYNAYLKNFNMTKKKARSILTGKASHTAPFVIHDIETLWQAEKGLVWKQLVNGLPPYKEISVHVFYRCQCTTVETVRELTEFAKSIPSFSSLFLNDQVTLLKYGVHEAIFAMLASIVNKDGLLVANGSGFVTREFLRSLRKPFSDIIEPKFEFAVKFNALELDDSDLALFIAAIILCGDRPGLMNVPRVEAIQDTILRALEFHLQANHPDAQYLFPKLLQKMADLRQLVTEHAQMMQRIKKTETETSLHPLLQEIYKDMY
Bile acid receptor (Homo sapiens), sequence (Q96RI1 whole entry, looked up): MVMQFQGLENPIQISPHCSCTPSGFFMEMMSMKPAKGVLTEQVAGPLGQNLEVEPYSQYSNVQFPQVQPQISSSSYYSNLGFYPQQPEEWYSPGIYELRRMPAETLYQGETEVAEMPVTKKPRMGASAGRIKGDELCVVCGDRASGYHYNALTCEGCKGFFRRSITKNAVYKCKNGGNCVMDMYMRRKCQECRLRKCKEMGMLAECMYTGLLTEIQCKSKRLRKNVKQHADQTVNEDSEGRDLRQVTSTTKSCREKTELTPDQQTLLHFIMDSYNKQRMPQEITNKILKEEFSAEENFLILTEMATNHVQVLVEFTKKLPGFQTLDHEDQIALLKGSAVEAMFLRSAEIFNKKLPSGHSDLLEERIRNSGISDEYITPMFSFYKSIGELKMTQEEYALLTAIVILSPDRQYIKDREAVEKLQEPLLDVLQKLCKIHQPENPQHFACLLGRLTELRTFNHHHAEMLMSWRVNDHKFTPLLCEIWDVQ
Retinoic acid receptor RXR-alpha (Homo sapiens), sequence (P19793 whole entry, looked up): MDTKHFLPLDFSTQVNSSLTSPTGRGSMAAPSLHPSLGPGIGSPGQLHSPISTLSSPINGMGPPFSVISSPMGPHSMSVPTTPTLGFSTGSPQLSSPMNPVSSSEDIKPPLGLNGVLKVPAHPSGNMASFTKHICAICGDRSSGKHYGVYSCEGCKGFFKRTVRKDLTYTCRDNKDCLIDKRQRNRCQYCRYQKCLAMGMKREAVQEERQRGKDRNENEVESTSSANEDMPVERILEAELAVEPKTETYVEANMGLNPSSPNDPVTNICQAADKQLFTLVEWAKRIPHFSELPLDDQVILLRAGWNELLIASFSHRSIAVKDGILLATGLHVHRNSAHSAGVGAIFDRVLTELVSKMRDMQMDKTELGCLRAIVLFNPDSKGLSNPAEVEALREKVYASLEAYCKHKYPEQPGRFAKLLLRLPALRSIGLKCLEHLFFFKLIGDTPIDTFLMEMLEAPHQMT
Vitamin D3 receptor (Homo sapiens), sequence (P11473 whole entry, looked up): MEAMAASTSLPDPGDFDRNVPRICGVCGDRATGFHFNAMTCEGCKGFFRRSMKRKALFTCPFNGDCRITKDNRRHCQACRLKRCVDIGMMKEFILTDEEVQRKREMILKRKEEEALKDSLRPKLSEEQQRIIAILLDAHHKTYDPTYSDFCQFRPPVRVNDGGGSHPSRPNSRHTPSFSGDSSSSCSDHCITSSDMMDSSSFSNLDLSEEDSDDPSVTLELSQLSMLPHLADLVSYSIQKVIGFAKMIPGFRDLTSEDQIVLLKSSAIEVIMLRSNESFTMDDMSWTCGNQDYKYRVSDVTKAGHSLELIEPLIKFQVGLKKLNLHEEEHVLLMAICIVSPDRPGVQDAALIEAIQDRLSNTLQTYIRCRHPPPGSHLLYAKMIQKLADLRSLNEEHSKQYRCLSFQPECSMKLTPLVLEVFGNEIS

SMILES	Potency [1]	Potency [2]	Potency [3]	Potency [4]	Potency [5]	Potency [6]	Potency [7]	Potency [8]	Potency [9]	Potency [10]	Potency [11]	Potency [12]	Potency [13]	Potency [14]	Potency [15]	Potency [16]	Potency [17]	Potency [18]	Potency [19]	Potency [20]
COc1ccc2cc1Oc1ccc(cc1)C[C@H]1c3c(cc4c(c3Oc3cc5c(cc3OC)CCN(C)[C@@H]5C2)OCO4)CCN1C	29.8 µM (active)	13.3 µM (active)	18.8 µM (active)	inactive	29.8 µM (active)	inactive	inactive	inactive	inactive	inactive										
COc1ccc(-c2coc3cc(O)ccc3c2=O)cc1	inactive	inactive	inactive		inactive		inactive	inactive	inactive	inactive	inactive	inactive	inactive	inactive						
Nc1cc(Cl)c(O)c(Cl)c1	inactive	inactive	inactive		inactive		inactive	inactive	inactive			inactive	inactive		68.6 µM (active)					
COC(C)=O	inactive	inactive	inactive	inactive	inactive		inactive	inactive		inactive	inactive	inactive	inactive	inactive	inactive	inactive	inactive	inactive	inactive	
COC(=O)c1ccccc1C	inactive	inactive	inactive	inactive	inactive		inactive	inactive		inactive	inactive	inactive	inactive	inactive	inactive	inactive	inactive	inactive	inactive	
C=Cc1cccc(C)c1	inactive	inactive	inactive		inactive	inactive	inactive	inactive		inactive	inactive	inactive	inactive	inactive	inactive	inactive		inactive	inactive	inactive
c1cnccn1	inactive	inactive	inactive	inactive	inactive		inactive	inactive		inactive	inactive	inactive	inactive	inactive	inactive	inactive	inactive	inactive	inactive	
O=c1[nH]c2ccccc2n1CCCN1CCN(C(c2ccccc2)c2ccccc2)CC1	29.8 µM (active)	inactive	26.6 µM (active)		inactive		inactive	inactive	inactive	inactive		inactive	inactive	inactive		inactive				
CC[N+](CC)(CC)CCOC(=O)C(C1CCCC1)C1CCCC1	inactive	inactive	inactive		inactive	inactive	inactive	inactive		inactive	inactive	inactive		inactive	inactive	inactive		inactive	inactive	
O=[N+]([O-])c1cccc(C(F)(F)F)c1	inactive	inactive	inactive		inactive	inactive	inactive	inactive		inactive	inactive	inactive	inactive	inactive	inactive	inactive		inactive	inactive	inactive
O=C(O)c1cc(=O)c2ccccc2o1	inactive	inactive	inactive		inactive	inactive	inactive	inactive		inactive	inactive	inactive	inactive	inactive	inactive	inactive		inactive	inactive	inactive
O=C1C(c2[nH]c3ccc(S(=O)(=O)O)cc3c2O)=Nc2ccc(S(=O)(=O)O)cc21	inactive	inactive	inactive		inactive	inactive	inactive	inactive	inactive	inactive	inactive	inactive	inactive	inactive	inactive	inactive				inactive
CCO[C@@H]1O[C@H](C(COCc2ccccc2)OCc2ccccc2)[C@H](OCc2ccccc2)[C@H]1O (some centres undefined)		inactive	21.1 µM (active)	inactive	13.3 µM (active)		21.3 µM (active)	inactive	inactive			inactive	inactive							
c1ccc(SSc2ccccc2)cc1	inactive	inactive			inactive	inactive	inactive	inactive	inactive	inactive		inactive	inactive		inactive	inactive				
Cc1cc(C(C#N)c2ccc(Cl)cc2)c(Cl)cc1NC(=O)c1cc(I)cc(I)c1O (centres undefined)	29.8 µM (active)				29.8 µM (active)		inactive	inactive	inactive	inactive		inactive	inactive							
COC(=O)C1=C(C)NC(C)=C(C(=O)OCCN2CCN(C(c3ccccc3)c3ccccc3)CC2)C1c1cccc([N+](=O)[O-])c1 (centres undefined)							inactive	inactive	inactive	inactive		inactive					11.9 µM (active)			
Cc1ccc(-c2ccccc2)cc1	inactive	inactive	inactive		inactive	inactive	inactive	inactive		inactive	inactive	inactive		inactive	inactive	inactive		inactive	inactive	
CN1CCN(Cc2cc(-c3ccc4[nH]c(=O)oc4c3)co2)[C@@H](c2ccc(F)cc2)C1				inactive	inactive		inactive	inactive	inactive	inactive	inactive				26.3 µM (active)	inactive	inactive			
CCc1cccc(CC)c1NC(=O)CN(CC(=O)O)CC(=O)O	inactive	inactive	inactive		inactive	inactive	inactive	inactive		inactive	inactive	inactive	inactive	inactive	inactive	inactive		inactive	inactive	inactive
